Binding signal data for one sequence are collected here from article PMC7862700, “An all-to-all approach to the identification of sequence-specific readers for epigenetic DNA modifications on cytosine”.

Common to all, as to assay: DAPPL (digital affinity profiling via proximity ligation, sequencing); 10 mM Tris-HCl pH 7.5, 50 mM NaCl, 1 mM DTT, 4% glycerol, room temperature, 30 min; GST-TFs on glutathione beads, 16-mer random dsDNA library, 0.1% formaldehyde crosslink after washing; high values mean tight binding
Common to all, as to settings: protein: recombinant; tags: N-terminal GST; dsDNA, one strand shown

The target of one assay is T1, FLI1 (Homo sapiens, UniProt Q01543 1-452).
T1 sequence: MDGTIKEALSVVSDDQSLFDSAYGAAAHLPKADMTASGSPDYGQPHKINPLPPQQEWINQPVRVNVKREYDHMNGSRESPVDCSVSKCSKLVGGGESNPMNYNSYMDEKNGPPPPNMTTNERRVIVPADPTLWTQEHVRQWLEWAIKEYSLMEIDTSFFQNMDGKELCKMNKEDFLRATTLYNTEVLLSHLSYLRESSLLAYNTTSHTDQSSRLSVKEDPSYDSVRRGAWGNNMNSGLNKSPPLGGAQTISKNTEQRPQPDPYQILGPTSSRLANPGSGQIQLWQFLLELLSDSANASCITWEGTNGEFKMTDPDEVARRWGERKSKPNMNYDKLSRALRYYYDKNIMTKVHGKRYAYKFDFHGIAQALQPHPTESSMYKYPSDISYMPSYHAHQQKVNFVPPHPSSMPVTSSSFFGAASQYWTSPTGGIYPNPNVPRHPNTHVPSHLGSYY
The method in brief:
(§1)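 Human transcription factors fused to GST were expressed in yeast, captured on glutathione beads, given DNA barcodes and pooled with a GST-only negative control. Pools were incubated with 200 nmole of a 16-mer random double-stranded DNA library in Tris/NaCl/DTT/glycerol buffer at room temperature for 30 min. They were then washed, crosslinked with 0.1% formaldehyde, proximity-ligated (BsaI/T4 ligase, 1 h, 37 °C), PCR-amplified and sequenced on an Illumina NextSeq500. Binding signal is each 6-mer's read frequency for a factor divided by its frequency for the GST control.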

A further assay addresses T2, ELK1 (Homo sapiens, UniProt P19419 1-428).
T2 sequence: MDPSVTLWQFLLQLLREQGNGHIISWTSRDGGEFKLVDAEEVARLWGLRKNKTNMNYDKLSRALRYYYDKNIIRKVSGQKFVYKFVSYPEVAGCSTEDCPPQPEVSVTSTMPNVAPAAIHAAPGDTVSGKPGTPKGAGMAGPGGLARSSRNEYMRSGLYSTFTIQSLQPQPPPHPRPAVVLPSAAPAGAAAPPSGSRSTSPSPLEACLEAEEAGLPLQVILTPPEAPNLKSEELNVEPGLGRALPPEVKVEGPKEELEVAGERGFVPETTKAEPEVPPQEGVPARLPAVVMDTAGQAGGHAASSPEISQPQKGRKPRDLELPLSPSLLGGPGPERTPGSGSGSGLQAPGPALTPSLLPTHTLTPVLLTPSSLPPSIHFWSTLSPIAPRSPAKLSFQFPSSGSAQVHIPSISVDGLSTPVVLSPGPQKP
The method in brief: as §1

Another assay concerns the target T3, GABPA (Homo sapiens, UniProt Q06546 1-454).
T3 sequence: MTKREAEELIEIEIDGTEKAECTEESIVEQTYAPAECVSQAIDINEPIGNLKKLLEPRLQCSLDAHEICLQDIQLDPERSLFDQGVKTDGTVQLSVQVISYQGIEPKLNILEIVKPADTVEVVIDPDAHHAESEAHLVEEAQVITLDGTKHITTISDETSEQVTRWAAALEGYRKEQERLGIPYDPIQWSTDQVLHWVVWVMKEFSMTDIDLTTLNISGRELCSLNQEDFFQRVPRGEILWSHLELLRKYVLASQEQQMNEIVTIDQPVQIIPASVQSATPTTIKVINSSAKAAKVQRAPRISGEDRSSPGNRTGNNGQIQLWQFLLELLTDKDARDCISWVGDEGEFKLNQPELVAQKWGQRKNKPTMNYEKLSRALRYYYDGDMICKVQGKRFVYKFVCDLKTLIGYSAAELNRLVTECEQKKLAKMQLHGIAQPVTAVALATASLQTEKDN
The method in brief:
as §1

In the next assay the target is T4, ERG (Homo sapiens, UniProt P11308 1-479).
T4 sequence: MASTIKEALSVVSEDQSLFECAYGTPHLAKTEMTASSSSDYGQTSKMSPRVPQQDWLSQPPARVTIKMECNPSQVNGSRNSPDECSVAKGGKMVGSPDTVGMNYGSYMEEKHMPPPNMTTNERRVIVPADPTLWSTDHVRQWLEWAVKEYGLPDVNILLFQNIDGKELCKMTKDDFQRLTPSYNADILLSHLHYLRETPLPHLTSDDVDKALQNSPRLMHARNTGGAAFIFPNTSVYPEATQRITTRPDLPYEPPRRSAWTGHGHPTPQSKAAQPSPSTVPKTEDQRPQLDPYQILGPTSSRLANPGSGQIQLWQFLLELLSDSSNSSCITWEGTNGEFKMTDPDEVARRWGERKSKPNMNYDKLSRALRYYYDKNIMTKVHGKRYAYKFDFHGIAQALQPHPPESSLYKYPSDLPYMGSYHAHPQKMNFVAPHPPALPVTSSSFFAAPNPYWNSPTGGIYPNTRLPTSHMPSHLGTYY
The method in brief:
as §1

The target of the next assay is ELF1 (Homo sapiens, UniProt P32519 1-619). The method in brief: as §1
Chain of ELF1 (P32519 whole entry): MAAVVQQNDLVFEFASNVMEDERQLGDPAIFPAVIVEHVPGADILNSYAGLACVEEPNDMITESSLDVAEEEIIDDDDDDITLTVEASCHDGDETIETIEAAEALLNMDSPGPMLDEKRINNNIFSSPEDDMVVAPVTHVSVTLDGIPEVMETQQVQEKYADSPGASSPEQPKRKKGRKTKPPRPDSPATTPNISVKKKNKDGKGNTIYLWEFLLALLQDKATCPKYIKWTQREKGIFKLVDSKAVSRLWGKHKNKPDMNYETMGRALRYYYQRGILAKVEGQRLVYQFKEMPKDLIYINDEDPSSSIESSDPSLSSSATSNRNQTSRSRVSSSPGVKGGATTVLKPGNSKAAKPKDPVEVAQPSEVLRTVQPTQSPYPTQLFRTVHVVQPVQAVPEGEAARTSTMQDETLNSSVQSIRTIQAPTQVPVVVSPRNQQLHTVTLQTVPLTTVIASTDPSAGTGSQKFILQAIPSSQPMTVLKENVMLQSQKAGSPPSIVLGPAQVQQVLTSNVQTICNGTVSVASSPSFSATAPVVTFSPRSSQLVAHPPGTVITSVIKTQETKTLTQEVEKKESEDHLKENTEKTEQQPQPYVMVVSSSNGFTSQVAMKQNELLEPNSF
For another assay, the target named is T5, EHF (Homo sapiens, UniProt Q9NZC4 1-300).
T5 sequence: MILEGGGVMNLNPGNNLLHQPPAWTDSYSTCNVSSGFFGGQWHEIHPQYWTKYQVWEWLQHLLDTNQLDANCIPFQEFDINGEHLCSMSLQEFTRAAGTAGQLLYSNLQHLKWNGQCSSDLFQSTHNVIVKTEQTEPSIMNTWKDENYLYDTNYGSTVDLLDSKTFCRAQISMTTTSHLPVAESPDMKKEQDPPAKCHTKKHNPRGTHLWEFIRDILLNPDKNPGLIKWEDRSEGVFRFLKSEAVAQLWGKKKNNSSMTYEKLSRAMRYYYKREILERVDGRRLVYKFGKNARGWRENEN
The method in brief: as §1

Another assay addresses SPIB (Homo sapiens, UniProt Q01892 1-262). The method in brief:
as §1

In another assay the target is T6, SPIC (Homo sapiens, UniProt Q8N5J4 1-248).
T6 sequence: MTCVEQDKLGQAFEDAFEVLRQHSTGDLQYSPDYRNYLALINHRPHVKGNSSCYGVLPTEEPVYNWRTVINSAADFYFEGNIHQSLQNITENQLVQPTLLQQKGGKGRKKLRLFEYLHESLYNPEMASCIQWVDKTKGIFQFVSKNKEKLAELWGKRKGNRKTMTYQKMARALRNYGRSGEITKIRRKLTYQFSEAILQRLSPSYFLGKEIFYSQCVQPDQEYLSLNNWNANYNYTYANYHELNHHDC
The method in brief:
as §1

Another assay concerns the target ELF4 (Homo sapiens, UniProt Q99607 1-663). The method in brief:
as §1

In a further assay the target is T7, ELK4 (Homo sapiens, UniProt P28324-2 1-405).
T7 sequence: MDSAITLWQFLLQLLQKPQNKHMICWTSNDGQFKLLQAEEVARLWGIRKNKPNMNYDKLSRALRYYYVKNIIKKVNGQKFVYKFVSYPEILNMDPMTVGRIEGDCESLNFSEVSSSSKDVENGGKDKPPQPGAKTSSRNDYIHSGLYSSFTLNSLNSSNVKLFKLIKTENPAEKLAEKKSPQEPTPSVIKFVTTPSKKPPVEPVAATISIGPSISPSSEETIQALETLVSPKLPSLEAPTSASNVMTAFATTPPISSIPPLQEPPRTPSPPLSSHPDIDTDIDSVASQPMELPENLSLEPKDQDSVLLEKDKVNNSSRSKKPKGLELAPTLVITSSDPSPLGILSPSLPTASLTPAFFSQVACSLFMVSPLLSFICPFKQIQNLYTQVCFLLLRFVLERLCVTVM
The method in brief: as §1

For a further assay, the target named is T8, ETV2 (Homo sapiens, UniProt O00321 1-342).
T8 sequence: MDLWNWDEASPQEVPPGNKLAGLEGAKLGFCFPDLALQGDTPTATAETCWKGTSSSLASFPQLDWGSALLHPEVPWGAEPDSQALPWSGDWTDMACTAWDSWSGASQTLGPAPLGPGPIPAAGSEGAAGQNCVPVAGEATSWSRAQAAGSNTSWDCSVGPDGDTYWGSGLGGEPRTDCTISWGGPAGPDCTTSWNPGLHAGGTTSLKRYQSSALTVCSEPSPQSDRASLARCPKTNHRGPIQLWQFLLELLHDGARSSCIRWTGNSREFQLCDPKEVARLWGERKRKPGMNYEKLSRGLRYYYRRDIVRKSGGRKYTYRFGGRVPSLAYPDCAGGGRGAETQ
The method in brief: as §1

Another assay concerns the target T9, ELF3 (Homo sapiens, UniProt P78545 1-371).
T9 sequence: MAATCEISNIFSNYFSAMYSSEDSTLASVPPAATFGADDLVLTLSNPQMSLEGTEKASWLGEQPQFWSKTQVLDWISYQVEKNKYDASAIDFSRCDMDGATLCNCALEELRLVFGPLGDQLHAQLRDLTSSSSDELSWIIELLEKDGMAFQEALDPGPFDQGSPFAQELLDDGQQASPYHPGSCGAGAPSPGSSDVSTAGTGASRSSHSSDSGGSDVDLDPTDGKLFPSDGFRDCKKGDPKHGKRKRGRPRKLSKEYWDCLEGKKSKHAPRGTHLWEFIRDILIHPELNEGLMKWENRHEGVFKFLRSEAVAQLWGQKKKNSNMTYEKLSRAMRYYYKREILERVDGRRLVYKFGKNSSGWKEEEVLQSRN
The method in brief:
as §1

A further assay concerns the target ETV1 (Homo sapiens, UniProt P50549 1-477). The method in brief: as §1
For another assay, the target named is T10, ERF (Homo sapiens, UniProt P50548 1-548).
T10 sequence: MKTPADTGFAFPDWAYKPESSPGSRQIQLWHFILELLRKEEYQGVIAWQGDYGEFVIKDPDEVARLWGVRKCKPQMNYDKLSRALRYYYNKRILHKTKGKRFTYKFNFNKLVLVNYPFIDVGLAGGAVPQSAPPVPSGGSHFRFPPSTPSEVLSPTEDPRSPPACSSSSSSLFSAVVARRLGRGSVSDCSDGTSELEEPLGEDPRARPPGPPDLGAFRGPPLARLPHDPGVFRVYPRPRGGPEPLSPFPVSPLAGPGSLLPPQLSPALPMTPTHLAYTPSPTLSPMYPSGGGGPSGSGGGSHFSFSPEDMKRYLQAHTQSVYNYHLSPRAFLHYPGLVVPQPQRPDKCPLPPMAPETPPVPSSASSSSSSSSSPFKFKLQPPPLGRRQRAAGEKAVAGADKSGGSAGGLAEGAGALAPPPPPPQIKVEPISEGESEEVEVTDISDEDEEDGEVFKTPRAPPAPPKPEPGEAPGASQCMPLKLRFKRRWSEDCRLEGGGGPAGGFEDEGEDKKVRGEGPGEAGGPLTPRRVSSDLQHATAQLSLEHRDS
The method in brief: as §1

The next assay addresses T11, ETV3L (Homo sapiens, UniProt Q6ZN32 1-361).
T11 sequence: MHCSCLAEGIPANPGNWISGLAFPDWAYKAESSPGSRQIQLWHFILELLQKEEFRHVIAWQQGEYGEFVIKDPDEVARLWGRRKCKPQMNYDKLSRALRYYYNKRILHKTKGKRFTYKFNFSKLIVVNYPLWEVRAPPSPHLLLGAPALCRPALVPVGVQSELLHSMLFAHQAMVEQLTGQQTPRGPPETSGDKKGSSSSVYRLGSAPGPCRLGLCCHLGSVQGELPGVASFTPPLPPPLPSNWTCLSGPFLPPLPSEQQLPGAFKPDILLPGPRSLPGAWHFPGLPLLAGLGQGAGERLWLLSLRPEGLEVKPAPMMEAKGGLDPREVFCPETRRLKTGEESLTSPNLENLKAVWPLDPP
The method in brief:
as §1

A further assay deals with T12, ETV7 (Homo sapiens, UniProt Q9Y603 1-341).
T12 sequence: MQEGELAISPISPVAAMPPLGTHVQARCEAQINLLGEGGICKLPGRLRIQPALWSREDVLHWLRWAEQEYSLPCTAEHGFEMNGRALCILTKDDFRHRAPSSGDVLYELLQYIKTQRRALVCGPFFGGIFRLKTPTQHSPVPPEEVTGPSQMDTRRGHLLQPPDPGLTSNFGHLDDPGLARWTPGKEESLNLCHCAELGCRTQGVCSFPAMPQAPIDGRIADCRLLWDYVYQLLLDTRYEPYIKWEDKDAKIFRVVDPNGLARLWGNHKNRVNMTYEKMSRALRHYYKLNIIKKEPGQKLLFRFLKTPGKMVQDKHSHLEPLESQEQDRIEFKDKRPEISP
The method in brief:
as §1

In the next assay the target is T13, ETV3 (Homo sapiens, UniProt P41162-2 1-143).
T13 sequence: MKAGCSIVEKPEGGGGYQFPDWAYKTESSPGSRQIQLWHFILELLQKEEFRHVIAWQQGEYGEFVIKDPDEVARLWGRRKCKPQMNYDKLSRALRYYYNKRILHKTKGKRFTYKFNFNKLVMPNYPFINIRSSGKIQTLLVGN
The method in brief:
as §1

The next assay has as its target ETV6 (Homo sapiens, UniProt P41212 1-452). The method in brief: as §1

Chain of ETV1 (P50549 whole entry): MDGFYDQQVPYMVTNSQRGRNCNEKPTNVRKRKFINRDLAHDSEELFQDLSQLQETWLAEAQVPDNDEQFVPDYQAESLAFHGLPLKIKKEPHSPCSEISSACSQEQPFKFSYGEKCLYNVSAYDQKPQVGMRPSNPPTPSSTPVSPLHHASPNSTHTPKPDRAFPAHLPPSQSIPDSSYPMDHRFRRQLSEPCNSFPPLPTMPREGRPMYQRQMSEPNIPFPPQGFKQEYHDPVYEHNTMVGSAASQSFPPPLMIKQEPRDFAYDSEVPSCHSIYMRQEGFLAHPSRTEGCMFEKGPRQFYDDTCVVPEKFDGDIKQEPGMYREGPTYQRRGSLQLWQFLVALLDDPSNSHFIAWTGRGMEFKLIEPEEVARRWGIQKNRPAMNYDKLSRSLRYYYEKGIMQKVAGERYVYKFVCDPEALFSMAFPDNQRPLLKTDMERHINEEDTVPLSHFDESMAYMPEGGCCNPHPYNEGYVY
Chain of SPIB (Q01892 whole entry): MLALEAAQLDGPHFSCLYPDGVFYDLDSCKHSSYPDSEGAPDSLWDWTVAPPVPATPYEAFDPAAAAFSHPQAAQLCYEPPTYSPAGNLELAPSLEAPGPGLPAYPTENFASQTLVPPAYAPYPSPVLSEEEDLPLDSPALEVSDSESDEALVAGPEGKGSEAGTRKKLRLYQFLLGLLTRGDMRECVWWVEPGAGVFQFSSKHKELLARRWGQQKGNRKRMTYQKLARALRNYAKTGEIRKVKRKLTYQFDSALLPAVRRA
Chain of ETV6 (P41212 whole entry): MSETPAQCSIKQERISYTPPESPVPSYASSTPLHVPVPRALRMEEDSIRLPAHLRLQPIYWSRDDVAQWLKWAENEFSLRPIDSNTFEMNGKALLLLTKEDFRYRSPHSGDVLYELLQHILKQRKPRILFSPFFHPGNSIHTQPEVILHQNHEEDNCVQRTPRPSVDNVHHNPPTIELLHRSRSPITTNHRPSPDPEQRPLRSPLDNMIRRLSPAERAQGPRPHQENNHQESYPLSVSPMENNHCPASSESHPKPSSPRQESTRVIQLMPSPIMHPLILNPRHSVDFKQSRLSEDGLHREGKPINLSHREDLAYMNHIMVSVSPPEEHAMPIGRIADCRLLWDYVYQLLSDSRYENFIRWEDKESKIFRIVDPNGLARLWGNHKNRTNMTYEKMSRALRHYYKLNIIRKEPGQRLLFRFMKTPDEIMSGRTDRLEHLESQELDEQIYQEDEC
Chain of ELF4 (Q99607 whole entry): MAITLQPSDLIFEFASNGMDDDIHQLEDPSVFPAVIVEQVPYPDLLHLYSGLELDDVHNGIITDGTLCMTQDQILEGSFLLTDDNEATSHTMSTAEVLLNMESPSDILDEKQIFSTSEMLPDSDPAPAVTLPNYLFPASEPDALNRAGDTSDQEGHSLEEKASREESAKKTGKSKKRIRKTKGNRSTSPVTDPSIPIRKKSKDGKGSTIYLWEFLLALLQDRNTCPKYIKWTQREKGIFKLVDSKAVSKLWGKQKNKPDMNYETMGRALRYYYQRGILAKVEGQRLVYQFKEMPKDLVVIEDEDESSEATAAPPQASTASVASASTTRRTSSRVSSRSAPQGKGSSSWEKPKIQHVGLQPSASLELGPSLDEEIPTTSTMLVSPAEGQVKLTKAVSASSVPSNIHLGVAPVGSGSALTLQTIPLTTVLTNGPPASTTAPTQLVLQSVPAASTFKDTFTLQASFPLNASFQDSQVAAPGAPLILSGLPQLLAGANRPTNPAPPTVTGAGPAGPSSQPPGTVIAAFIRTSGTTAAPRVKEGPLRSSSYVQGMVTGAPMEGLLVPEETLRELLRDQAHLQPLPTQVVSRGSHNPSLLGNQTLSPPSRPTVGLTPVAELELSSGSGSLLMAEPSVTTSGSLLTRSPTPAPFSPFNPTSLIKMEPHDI

Consider ACAGCC, for which the binding signal is 1 fold enrichment (6-mer frequency, TF over GST control) with FLI1; 1.1 fold enrichment (6-mer frequency, TF over GST control) in the assay with ELK1; 1.07 fold enrichment (6-mer frequency, TF over GST control) in the assay with GABPA; 1.02 fold enrichment (6-mer frequency, TF over GST control) with ERG; 1.11 fold enrichment (6-mer frequency, TF over GST control) with ELF1; 1.11 fold enrichment (6-mer frequency, TF over GST control) with EHF. In addition, the binding signal is 1.03 fold enrichment (6-mer frequency, TF over GST control) in the assay with SPIB; 1.08 fold enrichment (6-mer frequency, TF over GST control) with SPIC; 1.11 fold enrichment (6-mer frequency, TF over GST control) with ELF4; 1.04 fold enrichment (6-mer frequency, TF over GST control) with ELK4; 1.05 fold enrichment (6-mer frequency, TF over GST control) in the assay with ETV2; 1.24 fold enrichment (6-mer frequency, TF over GST control) with ELF3. Also, the binding signal was 1.06 fold enrichment (6-mer frequency, TF over GST control) with ETV1; 1.18 fold enrichment (6-mer frequency, TF over GST control) in the assay with ERF; 1.04 fold enrichment (6-mer frequency, TF over GST control) in the assay with ETV3L; 1.15 fold enrichment (6-mer frequency, TF over GST control) with ETV7; 1.04 fold enrichment (6-mer frequency, TF over GST control) with ETV3; 1.03 fold enrichment (6-mer frequency, TF over GST control) in the assay with ETV6.
